Each structure is given as a SMILES string. Out of some 63,000 compounds screened, about 1,100 (1.7%) were called active. The entries come from a sample that favours actives as a whole. Measured potencies and affinities stand elsewhere. A number with no mark means an inactive call. Rule as the data show it: active = cytotoxicity above about 50%; inactive = the rest.

This assay in a line: HPDE-C7 pancreatic duct cell viability loss – fluorescence, HTS (AID 430).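 Also: cells exposed to compound for 48 hours before viability readout; 0% = vehicle and 100% = reference cytotoxic drug.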 The following applies: HPDE-C7 pancreatic duct cells viability, at 10 µM, hits give high values.
As for `Nc1c(S(=O)(=O)c2cccs2)c2nc3ccccc3nc2n1Cc1cccs1`, the cytotoxicity was -1.9%.

For the compound `O=C(CCCCn1c(=O)c2ccccc2n(Cc2ccc(F)cc2Cl)c1=O)NCc1ccco1`, the cytotoxicity is 2.9%.

`CC(C)c1ccc(-c2nc(N3CCCCC3)[nH]c(=O)c2C#N)cc1`: the cytotoxicity was 24.7%.

On to `COc1ccccc1-c1cc(C(=O)NC(C)C)no1`, for which the cytotoxicity was -2.5%.

In the case of `COc1cnn(-c2ccccc2)c(=O)c1N(C)C`, the cytotoxicity is -1.2%.

For the compound `COc1ccc(CN(CC2CCCO2)S(=O)(=O)c2ccc(C(=O)O)cc2)cc1OC` (stereo not drawn), the cytotoxicity is 8.1%.

Turning to `COc1nc(NC23CC4CC(CC(C4)C2)C3)nc(OC)n1`, the cytotoxicity is -8%.

Consider `CCSC1=C(C#N)C(c2ccc(C)s2)CC(=O)N1` (stereo not drawn), for which the cytotoxicity is -7.1%.

`Cc1ccc(C)c(N2CCN(C(=O)C3CCN(c4nc(C)cc(C)n4)CC3)CC2)c1`: the cytotoxicity was 11.3%.

Turning to `COc1ccc2c(C)cc(=O)oc2c1C`, the cytotoxicity was 0.6%.

Consider `CCOC(=O)c1[nH]c(C)c(C(=O)Nc2ccc(C)c(C)c2)c1C`, for which the cytotoxicity was 8.5%.

Regarding `COc1cc(NC(=O)Nc2ccccc2OC)c(OC)cc1NC(=O)CN1CCCCC1`, the cytotoxicity is 1.9%.

For the compound `CC(=NCc1ccccc1)C1=C(O)COC1=O`, the cytotoxicity was 2.9%.

Regarding `CN(C)S(=O)(=O)n1cnc(-c2ccccc2)c1-c1ccccc1`, the cytotoxicity is -7.9%.

Consider `CC(=O)OC[C@H]1O[C@@H](n2ncc(=O)[nH]c2=O)[C@H](OC(C)=O)[C@@H]1OC(C)=O`, for which the cytotoxicity was 56.2% (active).

With `COc1ccc(C(=O)N(CN2CCCC2=O)c2nccs2)cc1OC`, the cytotoxicity was 6.2%.

Consider `O=c1[nH]c2ccc(S(=O)(=O)N3CCCCC3)cc2[nH]1`, for which the cytotoxicity was -1.4%.

In the case of `CC(=O)c1cccc(NC(=O)c2ccc(NS(C)(=O)=O)cc2)c1`, the cytotoxicity was 17.5%.

With `O=C(CN(C1CC1)S(=O)(=O)c1ccc(S(=O)(=O)N2CCCCCC2)cc1)Nc1ccccc1`, the cytotoxicity was 7.4%.

Regarding `CC(=O)O[C@@]12CO[C@@H]1C[C@H](O)[C@@]1(C)C(=O)[C@H](O)C3=C(C)[C@@H](OC(=O)[C@H](O)[C@@H](NC(=O)OC(C)(C)C)c4ccccc4)C[C@](O)([C@@H](OC(=O)c4ccccc4)[C@H]21)C3(C)C`, the cytotoxicity was 51.5% (active).

With `O=C(O)C(CC(=O)N1CCOCC1)NCc1ccccc1` (stereo not drawn), the cytotoxicity is 5.6%.

For `COC(=O)c1ccc(NC(=O)c2ccccc2NS(C)(=O)=O)cc1`, the cytotoxicity is 10.7%.

As for `CN(C)CCCNc1ncnc2c1cnn2-c1ccccc1`, the cytotoxicity is -5.5%.

`COc1cccc(-c2nc(N3CCCCC3)c3ccccc3n2)c1O`: the cytotoxicity was -7.5%.

For `c1csc(-c2nnsc2-c2nc3ccccc3[nH]2)c1`, the cytotoxicity is 7.2%.

Take `O=C(Nc1ccccc1C(F)(F)F)c1cc(-c2cccc(O)c2)on1`: the cytotoxicity was -6.5%.

For the compound `COc1ccc(Cn2c(C)ccc2C)cc1`, the cytotoxicity is -2%.

Take `CC(=O)N1CCN(S(=O)(=O)c2ccc(C)cc2)C1C(C)C` (stereo not drawn): the cytotoxicity is 11%.

For `Cc1cc(C)n(S(=O)(=O)c2ccc3ccccc3c2)n1`, the cytotoxicity is 28.5%.

As for `O=C(O)C1CC(=O)N(c2ccc(F)cc2)C1` (stereo not drawn), the cytotoxicity was -16.5%.

As to `Cc1ccccc1NC(=O)c1ccc(F)c(S(=O)(=O)N2CCN(c3ccccn3)CC2)c1`, the cytotoxicity is -26.8%.

For the compound `COc1ccccc1-c1nnc2n1N=C(C)CS2`, the cytotoxicity was -3.3%.

Turning to `CC(C)c1nnc(NC(=O)CCS(=O)(=O)c2nc(-c3cccs3)cc(C(F)(F)F)n2)s1`, the cytotoxicity was 87% (active).

For `CC1(C)Cc2ccccc2-c2nc(NCCO)n(-c3ccccc3)c(=O)c21`, the cytotoxicity is -0.1%.

In the case of `Cc1ccc(C(=O)CC(C(=O)O)n2cccn2)cc1` (stereo not drawn), the cytotoxicity was -3.1%.

With `Cn1c(CSc2ccccc2)c(C#N)c2ccccc21`, the cytotoxicity is -6.2%.

With `C=CCn1c(O)c(C2=c3ccccc3=NC2=O)s/c1=N/c1nccs1`, the cytotoxicity is -2.6%.

Take `CCCc1nnc(NC(=O)c2cccc(OC)c2)s1`: the cytotoxicity is -16.1%.

Regarding `Cc1ccc(NC(=O)N2CCCC2C(=O)NCCc2ccccc2)cc1` (stereo not drawn), the cytotoxicity was -9.2%.

`CC1=CC(C)(C)N2C(=O)C3(C(C#N)=C(N)Oc4cc(C)oc(=O)c43)c3cccc1c32` (stereo not drawn): the cytotoxicity is 1.3%.

Regarding `CCOc1ccccc1NC(=O)Cn1nnc(C(=O)NCc2ccco2)c1N`, the cytotoxicity was 63% (active).

As to `CC1(C)Cc2noc(N)c2C(C)(C)N1OC(=O)c1ccccc1`, the cytotoxicity was -5.7%.

Regarding `CCOC(=O)CCc1nn(C)c(=O)c2ccccc12`, the cytotoxicity was -11.1%.

As for `CCOc1ccccc1Nc1nnc(SCc2ccc(C(=O)OC)o2)s1`, the cytotoxicity was 58% (active).

Turning to `CCn1c(CSc2nccn2C)nc2cc(C(=O)O)ccc21`, the cytotoxicity is 2.6%.

Regarding `Cc1ccc2c(C)nc(Nc3nc(CSc4nnnn4-c4ccccc4)cc(=O)[nH]3)nc2c1`, the cytotoxicity was 51% (active).

Consider `COc1cccc(N2CCN(C3CC(=O)N(c4ccc(Cl)c(Cl)c4)C3=O)CC2)c1` (stereo not drawn), for which the cytotoxicity is 1.1%.

As to `Cc1cccc(N2CCN(c3nnnn3-c3ccccc3)CC2C)c1` (stereo not drawn), the cytotoxicity is 0.6%.

Take `O=C(c1ccc(S(=O)(=O)N2CCC(c3nc4ccccc4s3)CC2)cc1)N1CCOCC1`: the cytotoxicity was 1.1%.

Turning to `CCOC(=O)c1ccc(NC(=O)c2cccc(S(=O)(=O)N3CCOCC3)c2)cc1`, the cytotoxicity was 20.1%.

For `Cc1nn(-c2ccccc2)c2c1C1(C(=O)N(C)c3ccccc31)N(c1ccccc1)C(=O)N2` (stereo not drawn), the cytotoxicity is -21.2%.

For `O=C(Nc1ccccn1)c1ccc2ccccc2n1`, the cytotoxicity is -1.6%.

In the case of `CC1=C(C(=O)Nc2ccccn2)C(c2ccc(F)cc2)n2ncnc2N1` (stereo not drawn), the cytotoxicity is -6%.

As to `O=C1NC2(CCCCC2)N=C1c1ccccc1`, the cytotoxicity is -3%.

Consider `Cn1c(=O)[nH]c(=O)c2c1nc(N1CCN(c3cccc(Cl)c3)CC1)n2CCCc1ccccc1`, for which the cytotoxicity was 5.2%.

Take `CCn1c(SC/C=C/c2ccccc2)nnc1-c1cnccn1`: the cytotoxicity is -18.9%.

On to `CN(C)S(=O)(=O)c1ccc(-c2ccccc2)cc1`, for which the cytotoxicity is -2.3%.

In the case of `COc1ccc2nc3c(cc2c1)c(NC(=O)c1cccs1)nn3CC(C)C`, the cytotoxicity is 50.8% (active).

Take `COc1cc(C(=O)Nc2cccc(-c3nncn3C)c2)cc(OC)c1OC`: the cytotoxicity was -13.4%.

On to `COc1nc(Nc2nc3ccccc3c(=O)[nH]2)nc2ccc(C)cc12`, for which the cytotoxicity is 86.7% (active).

Take `COCCOC(=O)c1c(C)oc2ccc(NS(=O)(=O)c3ccccc3)cc12`: the cytotoxicity is 12.7%.

Turning to `C(=C\c1ccccc1)/CN1CCN(C(c2ccccc2)c2ccccc2)CC1`, the cytotoxicity was 13%.

Regarding `COCc1cc(C)nc(SCC(=O)NCc2ccco2)c1C#N`, the cytotoxicity is 1.9%.

(Values after PubChem BioAssay AID430 (Sanford-Burnham Center for Chemical Genomics, 2006).)
